# Hits are enriched below; roughly 3.5% of the tested compounds scored in any of these assays.
# LmPK inh: inhibitors of Leishmania mexicana pyruvate kinase. Q27686. purified LmPK, Kinase-Glo ATP luminescence, 1 h. Potency, µM (titrated, usually from 57.5 µM), usual class: inhibitors. 0.37% of 290,000 active. AID 1721
#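 Purified LmPK (0.1 nM) converted ADP (0.1 mM) to ATP with PEP (0.5 mM) in imidazole buffer pH 7.2 with KCl and MgCl2, 1 h at room temperature. ATP was read by Kinase-Glo luminescence; data normalized to uninhibited and no-enzyme controls.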
# Tb PYK inh: inhibitors of Trypanosoma brucei pyruvate kinase. TbPYK enzyme, Kinase-Glo Plus ATP luminescence, 45 min. Potency, µM (titrated, usually from 76.8 µM), hits mostly inhibitors. 0.12% of 410,000 active. AID 624173; also: nearly all actives have a fitted effect of over 50% in size
#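 TbPYK + substrate in 50 mM TEA pH 7.2, 100 mM KCl, 10 mM MgCl2, 0.05% BSA, 0.01% Tween-20; cpd pinned; ADP 130 uM final; 45 min RT; Kinase-Glo Plus 10 min; luminescence endpoint.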
# Giardia FBPA inh: inhibitors of Giardia lamblia fructose-1,6-bisphosphate aldolase; A8B2U2; purified Giardia FBPA; Potency, µM (highest dose often 59.6 µM), hits mostly inhibitors; 0.71% of 290,000 active; also: nearly all actives have a fitted effect of over 55% in size
# Target sequence (A8B2U2 whole entry, looked up): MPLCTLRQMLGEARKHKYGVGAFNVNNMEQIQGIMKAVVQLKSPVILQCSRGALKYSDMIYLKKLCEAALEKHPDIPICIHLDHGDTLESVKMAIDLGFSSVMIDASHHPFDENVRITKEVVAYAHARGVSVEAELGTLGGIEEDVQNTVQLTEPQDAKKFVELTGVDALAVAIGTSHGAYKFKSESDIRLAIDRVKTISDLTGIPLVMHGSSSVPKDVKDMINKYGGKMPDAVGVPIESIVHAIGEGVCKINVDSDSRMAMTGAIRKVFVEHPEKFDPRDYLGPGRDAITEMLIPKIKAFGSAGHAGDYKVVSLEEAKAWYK
#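 40 nM FBPA preincubated 10 min at RT with compound (up to 57.5 uM final), then substrate plus GAPDH/TPI/NAD/arsenate coupling and diaphorase/resazurin added. Fluorescence read after 20 min at RT, 525/598 nm.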
# RE007 growth inh: less growth of the S. pombe RE007 Vpr strain; Potency, µM (top dose mostly 92.2 µM), usual class: inhibitors; 0.21% of 360,000 active; S. pombe RE007 Vpr strain, BacTiter-Glo ATP luminescence, 24 h; active = well fitted falling curve with a large enough effect; inconclusive = small, poorly fitted or top-dose-only effect; inactive = no such curve, though single readings can be large or run the other way; also: nearly all actives have a fitted effect of over 50% in size
#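 Fission yeast RE007 carrying one integrated HIV-1 vpr copy, seeded at OD 0.01 in PMG+AL medium with 23 nL pinned compound. Grown 24 h at 30 degrees; viability read by BacTiter-Glo luminescence after 5 min.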
# Sm TGR inh: blocks Schistosoma mansoni thioredoxin glutathione reductase; Q962Y6; purified TGR, DTNB reduction, TNB absorbance 405 nm; Potency, µM (highest dose often 114 µM), actives largely listed as inhibitors; 3% of 360,000 active; AID 485364; also: nearly all actives have a fitted effect of over 60% in size
#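 TGR 20 nM + NADPH 100 uM (dispensed conc.), cpd preinc 15 min RT; start with NADPH (500 uM addition) then DTNB (15 mM addition). Kinetic TNB absorbance, 405 nm filter. Four-parameter Hill fit across titration.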
# NS1 function inh: influenza NS1 inhibition. Potency, µM (series often up to 46.1 µM). 0.4% of 270,000 active. AID 2326; calls by dose curve; also: actives are rising curves; nearly all actives have a fitted effect of over 50% in size
#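 A cell-based growth assay was used: compounds that relieve NS1-induced slow growth of budding yeast raise OD600. Assay medium was yeast nitrogen base with ammonium sulphate and -URA supplement, pH 6.0, with 2% galactose.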
# Flu NS1 inh: influenza NS1 function inhibition validation; 1,400 tested, under 10 active; activity change, negative = inhibition, % at 32.9 µM; shares compounds with NS1 function inh; influenza NS1 function cell assay, 15-point titration; calls by dose curve
# Flu PR8 replic: reduces influenza A/PR/8/34 replication in MDCK cells | shares compounds with NS1 function inh | MDCK infected influenza A/PR/8/34, virus titer TCID50; active compounds read low | virus titer (log TCID50), log10 TCID50 at 5 µM | 30% of 95 active | AID 504647; call rule not given here
# Hits are given with their value; – = inactive; ? = inconclusive; · = no result shown. Unless noted, calls follow the shape of the dose curve; as a rule, active = well fitted curve in the direction sought with a large enough effect; inconclusive = small, poorly fitted or top-dose-only effect, or another doubt; inactive = no such curve, though single readings can be large; an effect the other way counts as inactive or inconclusive.
SMILES,LmPK inh,Tb PYK inh,Giardia FBPA inh,RE007 growth inh,Sm TGR inh,NS1 function inh,Flu NS1 inh,others
NC(=O)[C@H](Cc1cc2ccccc2s1)NC(=O)[C@@H]1CC2(CC(c3cccc(NC(=O)[C@@H]4CCC(=O)N4)c3)=NO2)CN1C(=O)/C=C/Sc1ccccc1 (stereo partly drawn),–,–,–,–,–,17.8µM,–,
O=C(c1cc(-c2ccncc2)nc2ccccc12)N1CCN(c2ccc(N3CCOCC3)nn2)CC1,–,–,–,–,–,?,–,
CC1(C)SC(=S)N(NC(=O)Nc2ccccc2)C1N(O)C(=O)Nc1cccc2ccccc12 (stereo not drawn),–,–,–,–,–,22.4µM,–,
NC(=O)Nn1c(CCC(=O)O)ccc1-c1ccc(F)cc1,–,–,–,–,50.1µM,?,–,
COc1ccc(N2C(=O)CC(C3CCCO3)C2=O)cc1 (stereo not drawn),–,–,–,–,–,–,·,
CCCSc1cc(NCCOC(C)=O)c([N+](=O)[O-])c2nonc12,–,–,?,–,–,–,·,
COc1cc(Cl)cc(C(c2c(C(=O)O)[nH]c3ccccc23)c2c(C(=O)O)[nH]c3ccccc23)c1O,–,–,–,–,–,2.5µM,–,
Cc1ccc(/C=N/NC(=O)c2ccco2)s1,–,–,–,–,–,–,·,
O=C1C2C3C=CC(CC3)C2C(=O)N1c1ccc(F)cc1 (stereo not drawn),–,–,–,–,–,–,·,
CCc1ccc(NC(=O)CN(Cc2ccccc2)S(=O)(=O)c2ccc3nc(C)sc3c2)cc1,·,–,·,·,–,·,·,
CCC(=O)N1CCc2cc(Br)cc(S(=O)(=O)CCC(=O)NCCc3cccc(C)c3)c21,·,–,·,·,–,·,·,
Cc1c(NC(=O)c2sc3c([N+](=O)[O-])cccc3c2Cl)cccc1-c1nc2ccccc2o1,·,–,·,·,–,·,·,
CC(C)(C)c1ccc(-c2n[nH]c(=S)n2Cc2ccccc2)cc1,–,?,–,–,–,–,·,
N#CC(C#N)=Cc1cccn1-c1ccc(S(N)(=O)=O)cc1,–,–,–,–,–,?,–,
COc1cc(/C=N/NC(=O)c2ccc(CSc3nc4ccccc4[nH]3)cc2)cc(OC)c1OC,–,–,–,·,–,12.6µM,?,Flu PR8 replic=–
O=C(NNc1nc(-c2ccc(Cl)cc2)cs1)c1ccco1,–,–,–,–,–,3.2µM,–,
O=C(COc1ccc(Cl)cc1Cl)N1CCN(C(=O)c2ccco2)CC1,–,–,–,–,–,?,–,
O=C(OCCN=C1NS(=O)(=O)c2ccccc21)c1cccnc1,–,–,–,–,–,?,–,
Cc1ccc2c(C)nc(Nc3nc(CSc4nnnn4-c4ccccc4)cc(=O)[nH]3)nc2c1,–,–,–,–,–,14.1µM,–,
O=C(O)c1ccc(N/N=C/c2ccc(-c3ccc(Br)cc3)o2)cc1,–,–,–,?,–,–,·,
COC(=O)c1cc2oc3ccccc3c2n1CC(=O)Nc1ccc(C)c(F)c1,·,–,·,·,–,·,·,
CCOC(=O)c1ccc(NC(=O)C2=C(C)Nc3nc(SCc4ccc(Cl)cc4)nn3C2c2ccc(OC)cc2)cc1 (stereo not drawn),·,–,·,·,–,·,·,
O=C(NNc1nc2cc3c(cc2s1)OCO3)c1ccc(F)cc1,–,–,–,–,–,?,–,
O=C(Nc1ccccc1C(=O)OCc1cc(=O)n2c3c(sc2n1)CCCC3)c1cccc(Cl)c1,·,–,·,·,–,·,·,
O=C(Cc1ccc(Cl)cc1)Nc1ccc(N2CCN(C(=O)c3ccco3)CC2)c(Cl)c1,–,–,–,–,–,0.28µM,?,
SMILES,LmPK inh,Tb PYK inh,Giardia FBPA inh,RE007 growth inh,Sm TGR inh,NS1 function inh,Flu NS1 inh,others
COc1ccc(NC(=O)c2ccc(-c3ccc([N+](=O)[O-])cc3)o2)cc1OC,–,–,–,–,–,–,·,
CC1(c2ccc3ccccc3c2)NC(=O)N(CC(=O)Nc2cccc(S(=O)(=O)N3CCOCC3)c2)C1=O (stereo not drawn),–,–,–,–,–,10µM,–,Flu PR8 replic=–
CCOC(=O)CCCCC(=O)c1[nH]c(=O)[nH]c1CSCCO,–,–,–,–,–,–,·,
COc1cc(-c2nc3cnccn3c2Nc2ccc(C(C)C)cc2)ccc1O,–,–,–,–,–,–,·,
CC(NC(=O)CCCC1=NS(=O)(=O)c2ccccc2N1)c1ccccc1 (stereo not drawn),·,–,·,·,–,·,·,
Nc1ccc(-c2nc3cc(N)ccc3n2CCO)cc1,–,–,?,–,–,7.94µM,–,
Cc1ccc(CSCc2ccc(C(=O)NC3CC3)o2)cc1,–,–,·,–,–,–,·,
O=S(=O)(c1ccccc1C(F)(F)F)N1CCN(CC(O)COc2ccccc2F)CC1 (stereo not drawn),–,–,?,–,–,–,·,
Cc1ccc(N2C(=O)CC(N(O)C3CC(=O)N(c4ccc(C)cc4)C3=O)C2=O)cc1 (stereo not drawn),–,–,–,–,–,20µM,?,
COC(=O)C1=C(C)N2C(=O)CSC2=NC1c1ccc2c(c1)OCO2 (stereo not drawn),–,–,–,–,–,12.6µM,–,
CCOc1ccc(CCNC(=O)CCc2cn(Cc3ccc(C)cc3)c3ccccc23)cc1,·,–,·,·,–,·,·,
COc1ccc(-c2cc(C(=O)Nc3ccn(Cc4ccc(C)cc4)n3)no2)cc1OC,·,–,·,·,–,·,·,
CC1CCc2c(sc(NC(=S)NC(=O)c3ccccc3)c2C#N)C1 (stereo not drawn),–,–,–,–,?,7.94µM,–,
CCn1c(CNC(=O)C2CCCCC2)cc2ccccc21,–,–,–,–,–,?,–,
COCCNC(=S)N/N=C/c1ccccc1C(=O)O,–,–,?,–,–,–,·,
Cc1nc2c(ccc3nc(NC(=O)c4ccc5c(c4)OCCO5)sc32)s1,–,–,–,–,–,?,–,
CC1CCC(C(C)C)C(OC(=O)CSc2nc(N)cc(=O)[nH]2)C1 (stereo not drawn),–,–,·,–,–,8.9µM,–,
O=C1CC(N2CCOCC2)C(=O)N1c1cccc(Cl)c1 (stereo not drawn),–,–,–,?,?,–,·,
COc1cc(NC(=O)c2ccccc2)c(OC)cc1NC(C)=O,–,–,–,–,–,?,–,
CCCOc1ccc(-c2nonc2NC(=O)c2oc3ccc(C)cc3c2C)cc1OCCC,·,–,·,·,–,·,·,
CCc1ccc(/C=C2\CN(CC)Cc3c2nc2ccccc2c3C(=O)O)cc1,–,–,?,–,–,3.5µM,–,
O=C(Cc1ccccc1)NCCN1CCCC1,–,–,–,–,–,2.82µM,–,
